This passage reports viability results from PubChem BioAssay AID598 (SRMLSC, 2007).

For orientation: viability means a read-out of living cells in per cent, often relative to untreated cells.

Screen size: about 85,000 compounds; about 5,100 (6%) were called active.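 The calls were made as follows: active = viability at or below 40%; inactive = viability above 40%.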 Many of the other results were omitted from the sample, so actives are more common in it than they were.

The nature of this assay: proliferation blockers of H69AR lung cancer cells, primary screen, cell-based, human, 86K library (AID 598).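 Also: multidrug resistant small cell line overexpressing MRP-1 efflux transporter; 100% = mean luminescence of untreated control wells.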 The settings on record: H69AR lung tumor viability, ATP luminescence, 72 h; at 10 µM; stronger effect = lower value.
In the case of `CCCCCCOc1ccc(OC(=O)c2cccnc2)cc1`, the viability was 99.5% (inactive). Take `CCOC(=O)C1=C(CN2CCc3ccccc32)NC(=O)NC1c1cccc([N+](=O)[O-])c1` (configuration not stated): the viability is 16.4% (active). `CCOc1ccc(NC(=O)c2ccccc2NS(C)(=O)=O)cc1`: the viability is 94.1% (inactive). As for `CC(=O)C1=C(C)NC(=O)NC1c1cc(Br)ccc1OCC#N` (configuration not stated), the viability is 97.1% (inactive). As to `COc1ccc(C(=O)n2nc(-c3ccc(C)cc3)nc2N)cc1OC`, the viability was 22% (active).

`Cn1c(=O)n(C)c2cc(S(=O)(=O)N3CCCc4ccccc43)ccc21`: the viability was 21.1% (active).

Turning to `O=C(Nc1cc2ccccc2oc1=O)C1CCCCC1`, the viability is 98.1% (inactive). Turning to `CCC1(CC)Cc2ccccc2-c2nc3ccccc3c(=O)n21`, the viability is 88.7% (inactive). Take `COc1ccc(N(CC(=O)NC2CCCCC2)C(=O)CNC(=O)c2ccco2)c(OC)c1`: the viability was 97.8% (inactive). Regarding `CCNC(=O)c1sccc1-n1cccc1`, the viability was 103% (inactive). As for `COc1ccccc1N1CCN(C(=O)c2cn(-c3ccccc3)nc2-c2cccnc2)CC1`, the viability was 21.9% (active). To `COC(=O)c1c(C)c(C)nc(N)c1C#N` belongs 98.1% (inactive). Regarding `COC(=O)CNS(=O)(=O)c1ccc(OC)cc1`, the viability was 91.5% (inactive). Regarding `CCC(C)c1ccc(O)c(/C=N/O)c1` (configuration not stated), the viability is 21.6% (active). To `OC(COc1ccc2c(c1)CCC2)CN1CCN(c2cccc(Cl)c2)CC1` (configuration not stated) belongs 75% (inactive). With `COc1ccc(CNCCCO)cc1OC`, the viability is 111% (inactive).

As for `CC(C)=C1SC(N2CCN(c3cccc(C)c3)CC2)=NC1=O`, the viability is 96.9% (inactive). To `CCOC(=O)CSc1nc2ccc(C)cc2[nH]1` belongs 89.4% (inactive). Regarding `O=c1c2ccccc2nc2n1C1(CCCCC1)Cc1ccccc1-2`, the viability is 83.7% (inactive). Next, `COc1ccc(C2CC(c3cccs3)=Nc3ccccc3S2)cc1OC` (configuration not stated): 20.8% (active); `COC(=O)c1c(NC(=O)CSc2nncs2)sc2c1CCCCC2`: 50.8% (inactive); `CCOc1cccc(-c2nnc3sc(COc4ccc(OC)cc4)nn23)c1`: 51.3% (inactive). As to `COCCn1c(SCc2nnc(-c3ccc(OC)c(OC)c3)o2)nc2sc3c(c2c1=O)CCC3`, the viability was 51.5% (inactive). Regarding `CCCc1nnc(NC(=O)c2cccs2)s1`, the viability was 102% (inactive). As to `O=C(Cc1c(O)c2ccccc2[nH]c1=O)NCc1ccccc1`, the viability was 101% (inactive). As for `C/C(=N\NC(=O)c1ccc(C)cc1)C1C(=O)c2ccccc2C1=O`, the viability was 78.5% (inactive).

As to `Cc1nc2ccccc2c(=O)n1CCCn1ccnc1`, the viability is 99% (inactive). `CCOC(=O)c1ccc(N2C(=O)CC(N(C)Cc3ccccc3)C2=O)cc1` (configuration not stated): the viability was 93.7% (inactive). In the case of `CN(C)c1ccnc2sc3c(=O)n(-c4ccc(Cl)cc4)cnc3c12`, the viability was 80.8% (inactive). Next, `COc1cccc(NC(=O)Cc2ccc(C)cc2)c1`: 97.9% (inactive). Turning to `CCOc1ccc(C2C(C(=O)O)c3ccccc3C(=O)N2CCN2CCOCC2)cc1` (configuration not stated), the viability is 85.1% (inactive).

For `COC(=O)/C(NC(C)=O)=C(\C)c1ccc(Cl)cc1`, the viability was 102% (inactive). In the case of `CCn1c(Cc2ccccc2)nnc1SCC(=O)Nc1ccccc1`, the viability was 90% (inactive). For the compound `COc1ccc(C(=O)c2oc3ccc(Br)cc3c2NC(C)=O)cc1`, the viability was 37.9% (active). Next, `CCC(C)NC(=O)CCCc1ccccc1` (configuration not stated): 86.3% (inactive); `Cc1ccc2cc(CCNC(=O)c3c(-c4ccccc4Cl)noc3C)c(=O)[nH]c2c1`: 86.2% (inactive). With `O=C(Nc1ccc2c(c1)CCC2)c1cccc(S(=O)(=O)N2CCN(c3ccc(F)cc3)CC2)c1`, the viability was 79.3% (inactive). For the compound `Cc1ccc(-n2c(CNc3ccc(F)cc3)nnc2SCC(=O)N2CCOCC2)cc1`, the viability was 92% (inactive). As to `O=[N+]([O-])c1ccc(Oc2ccc(F)cc2Br)c2ccncc12`, the viability was 17.6% (active). Turning to `Cc1ccc(CN2CCN(/N=C/c3ccco3)CC2)c(C)c1`, the viability is 106% (inactive). Take `CCCCOC(=O)Cn1c(=N)n(CCN(CC)CC)c2ccccc21`: the viability was 91.2% (inactive). Next, `CC1CC(C)CN(CC(=O)N2c3ccccc3CCc3ccccc32)C1` (configuration not stated): 82.7% (inactive); `CC(=NCc1ccco1)c1c(C(F)(F)F)[nH]n(-c2nc3ccccc3s2)c1=O`: 63.2% (inactive); `CSc1ncccc1C(=O)OCC(=O)N1CCOCC1`: 96% (inactive). With `CC(=O)N1CCN(CCN=CC2=C(O)CC(C)(C)CC2=O)CC1`, the viability is 101% (inactive). In the case of `CCCn1c(SCC(=O)Nc2cccc(C(=O)OCC)c2)nnc1-c1ccoc1C`, the viability was 78.9% (inactive). As for `Cc1ccnc(N2CCC(C(=O)NC3CCCCCC3)CC2)n1`, the viability was 77.9% (inactive). `Cc1ccccc1CSCCNC(=O)c1ccc(Cl)c(S(=O)(=O)N2CCOCC2)c1`: the viability is 24.7% (active). As to `COc1ccc2c(Cl)c(C(=O)NCc3ccco3)sc2c1`, the viability was 91.4% (inactive). Turning to `CC(=O)c1ccc2c(c1)c1ccccc1n2CC(C)C`, the viability was 73.2% (inactive). To `Cn1c2c(c(=O)n(C)c1=O)C(c1cccc([N+](=O)[O-])c1)Nc1ccccc1O2` (configuration not stated) belongs 88.5% (inactive). Consider `O=C(Cn1cnc2c(cnn2-c2ccc(F)cc2)c1=O)NCCc1ccccc1`, for which the viability is 99.4% (inactive). For the compound `CCC(C)NC(=O)c1ccccc1NC(=O)c1ccccc1N(C)S(C)(=O)=O` (configuration not stated), the viability is 108% (inactive). For `COc1cccc(OCC(O)CN2CCN(CCO)CC2)c1` (configuration not stated), the viability was 96.9% (inactive). To `Cc1csc(NC(=O)CN2CCCCCC2)n1` belongs 95.1% (inactive); to `CCNS(=O)(=O)c1ccc(NC(=O)Nc2cccc(OC)c2)cc1`, 82.3% (inactive).

For `CC(C)(C)c1ccc(NC(=O)NCc2ccco2)cc1`, the viability was 39.5% (active).

Take `CCOc1ccc(NC(=O)CN(C)CC(=O)Nc2cccc(Cl)c2C)cc1OCC`: the viability is 48.5% (inactive). Take `O=C(Nc1cc(N2CCOCC2)ncn1)NC1(C(F)(F)F)Oc2ccc(Cl)cc2O1` (configuration not stated): the viability is 29.6% (active). With `O=C(CCS(=O)(=O)c1cccc2nsnc12)N1CCN(c2ccccc2F)CC1`, the viability is 91% (inactive).

Consider `COc1ccc(-n2c(C)csc2=S)cc1`, for which the viability was 86.6% (inactive). Take `O=C1c2ccccc2S(=O)(=O)N1CC(O)Cn1c2ccccc2c2ccccc21` (configuration not stated): the viability was 92.4% (inactive).
